Measured values from PubChem BioAssay (NCI).
Several values for one entry are separate records, joined by “and”; a condition that tells them apart may be missing. Equal values may be shown once. This is part of a sample that, as a whole, favours compounds with a hit. Of some 83,000 tested, about 20% had one in any assay.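 Testing used 96-well plates and a 48-hour single-concentration exposure. Example: -40 means 40% of the starting cells died.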 Activity calls are given as the source filed them. The calls were made as follows: active = growth percent below 10; inactive = the rest.

Key:
Experiment in all cases: NCI-60 one-dose screen, 48 h (100 = growth as untreated, 0 = no growth, -100 = all killed)
Conditions in all cases: 10 µM unless noted
NCI-H23 lung = system: NCI-H23 lung
NCI-H226 lung = system: NCI-H226 lung
NCI-H322M lung = system: NCI-H322M lung
HOP-62 NSCLC = system: HOP-62 NSCLC
NCI-H460 lung = system: NCI-H460 lung
HOP-92 NSCLC = system: HOP-92 NSCLC
NCI-H522 lung = system: NCI-H522 lung
A549/ATCC NSCLC = system: A549/ATCC NSCLC
786-0 renal = system: 786-0 renal
DU-145 prostate = system: DU-145 prostate
MDA-MB-231 breast = system: MDA-MB-231 breast
RXF 393 renal = system: RXF 393 renal
SF-268 CNS = system: SF-268 CNS
SF-539 CNS = system: SF-539 CNS
UACC-257 melanoma = system: UACC-257 melanoma
M14 melanoma = system: M14 melanoma
K-562 leukemia = system: K-562 leukemia
MALME-3M melanoma = system: MALME-3M melanoma
SF-295 CNS = system: SF-295 CNS
COLO 205 colon = system: COLO 205 colon

Measured: growth

CCCn1cc2c3c(cccc31)[C@H]1C[C@@H](C)CN(C)[C@@H]1C2
inactive: NCI-H23 lung 77% | NCI-H226 lung 93.4% | NCI-H322M lung 89.4% | HOP-62 NSCLC 86.4% | NCI-H460 lung 95.7% | HOP-92 NSCLC 29.7% | NCI-H522 lung 85.9% | A549/ATCC NSCLC 96% | 786-0 renal 81.7% | DU-145 prostate 99.8% | MDA-MB-231 breast 78.3% | RXF 393 renal 86.6% | SF-268 CNS 94.8% | SF-539 CNS 85.1% | UACC-257 melanoma 78.6% | M14 melanoma 89.3%

COc1cc2c(c(OC)c1OC)-c1ccc(O)cc1[C@@H](NC(C)=O)CC2
17% (inactive) and -32.6% (active): NCI-H522 lung
active: NCI-H460 lung 5.66% and 0.839% | DU-145 prostate -21.6% and -35.8% | K-562 leukemia 3.22% | MDA-MB-231 breast 9.66% and -7.09% | SF-295 CNS -13.7% and -23.2% | SF-539 CNS 2.98% and -2.84%
42.7% (inactive) and 1.84% (active): NCI-H322M lung
5.36% (active) and 46.3% (inactive): NCI-H226 lung
inactive: NCI-H23 lung 37.7% and 13.8% | HOP-62 NSCLC 37.8% and 21.6% | HOP-92 NSCLC 16.7% | A549/ATCC NSCLC 14.9% | 786-0 renal 29.2% and 32.5% | MALME-3M melanoma 26.4% | RXF 393 renal 26.3% and 40.5% | SF-268 CNS 19.5% and 21% | UACC-257 melanoma 54.1% and 48.7% | M14 melanoma 11.5% and 16.8%

O=C(Cc1ccccc1)NC(O)C(Cl)(Cl)Cl (centres undefined)
inactive: NCI-H23 lung 102% | NCI-H226 lung 97.2% | NCI-H322M lung 122% | HOP-62 NSCLC 110% | NCI-H460 lung 120% | HOP-92 NSCLC 123% | NCI-H522 lung 105% | 786-0 renal 94.7% | COLO 205 colon 118% | DU-145 prostate 118% | K-562 leukemia 98.3% | MALME-3M melanoma 115% | MDA-MB-231 breast 106% | RXF 393 renal 105% | SF-268 CNS 104% | SF-295 CNS 103% | SF-539 CNS 108% | UACC-257 melanoma 103% | M14 melanoma 101%

O=[N+]([O-])c1ccc(OCc2ccc(S(=O)(=O)F)c(Cl)c2)c(Cl)c1
inactive: NCI-H23 lung 99.2% | NCI-H226 lung 93.4% | NCI-H322M lung 116% | HOP-62 NSCLC 106% | NCI-H460 lung 115% | HOP-92 NSCLC 77.5% | NCI-H522 lung 89.1% | A549/ATCC NSCLC 110% | 786-0 renal 79.9% | DU-145 prostate 118% | K-562 leukemia 99% | MALME-3M melanoma 98.6% | MDA-MB-231 breast 85.9% | RXF 393 renal 114% | SF-268 CNS 95.8% | SF-295 CNS 106% | SF-539 CNS 93.6% | UACC-257 melanoma 118% | M14 melanoma 96.9%

CC1=C(C)C(=O)O[C@@H]([C@](C)(O)[C@]2(O)CC[C@@]3(O)[C@@H]4C[C@H]5O[C@]56CC=CC(=O)[C@]6(C)[C@H]4CC[C@]23C)C1
inactive: HOP-92 NSCLC 15.7% | MDA-MB-231 breast 30.3% | M14 melanoma 11.3%
active: NCI-H23 lung -22% | NCI-H226 lung -45.2% | NCI-H322M lung -15.5% | HOP-62 NSCLC 2.69% | NCI-H460 lung 5.64% | NCI-H522 lung -59.5% | A549/ATCC NSCLC 7.89% | 786-0 renal -30.7% | COLO 205 colon -83.1% | DU-145 prostate 7.11% | K-562 leukemia 3.63% | MALME-3M melanoma -4.58% | SF-268 CNS -22.6% | SF-295 CNS 4.3% | SF-539 CNS -10.1% | UACC-257 melanoma 6.11%

COC(=O)CCP(CCC(=O)OC)c1ccccc1
inactive: NCI-H23 lung 102% | NCI-H226 lung 104% | NCI-H322M lung 107% | HOP-62 NSCLC 111% | NCI-H460 lung 111% | HOP-92 NSCLC 109% | NCI-H522 lung 102% | A549/ATCC NSCLC 96.8% | 786-0 renal 102% | COLO 205 colon 118% | DU-145 prostate 110% | K-562 leukemia 111% | MDA-MB-231 breast 117% | RXF 393 renal 108% | SF-268 CNS 103% | SF-295 CNS 99.4% | SF-539 CNS 101% | UACC-257 melanoma 99.7% | M14 melanoma 101%

COc1cc(-c2ccc(N)c(OC)c2)ccc1N
inactive: NCI-H23 lung 101% | NCI-H226 lung 110% | NCI-H322M lung 84.4% | HOP-62 NSCLC 95.5% | NCI-H460 lung 114% | HOP-92 NSCLC 110% | NCI-H522 lung 131% | A549/ATCC NSCLC 108% | 786-0 renal 106% | COLO 205 colon 120% | DU-145 prostate 103% | K-562 leukemia 138% | MALME-3M melanoma 78.1% | MDA-MB-231 breast 103% | SF-268 CNS 103% | SF-295 CNS 104% | SF-539 CNS 110% | UACC-257 melanoma 134% | M14 melanoma 113%

CNC(=O)CCl
inactive: NCI-H23 lung 101% | NCI-H226 lung 90.9% | NCI-H322M lung 102% | HOP-62 NSCLC 98.5% | NCI-H460 lung 107% | HOP-92 NSCLC 93.7% | NCI-H522 lung 106% | A549/ATCC NSCLC 96.3% | COLO 205 colon 108% | DU-145 prostate 114% | K-562 leukemia 121% | MALME-3M melanoma 92.5% | RXF 393 renal 110% | SF-268 CNS 104% | SF-295 CNS 105% | SF-539 CNS 102% | UACC-257 melanoma 92.5% | M14 melanoma 105%

CNC(=O)O/N=C(\SC)C(=O)N(C)C
inactive: NCI-H23 lung 93.4% | NCI-H226 lung 110% | NCI-H322M lung 111% | HOP-62 NSCLC 105% | NCI-H460 lung 107% | HOP-92 NSCLC 76.8% | NCI-H522 lung 77.5% | 786-0 renal 105% | COLO 205 colon 105% | DU-145 prostate 117% | K-562 leukemia 89.2% | MALME-3M melanoma 117% | MDA-MB-231 breast 110% | RXF 393 renal 105% | SF-268 CNS 105% | SF-295 CNS 113% | SF-539 CNS 103% | UACC-257 melanoma 103% | M14 melanoma 102%

O=C1CN2CCC1CC2
inactive: NCI-H23 lung 101% | NCI-H226 lung 96.8% | NCI-H322M lung 99.3% | HOP-62 NSCLC 93.5% | NCI-H460 lung 115% | HOP-92 NSCLC 106% | NCI-H522 lung 90.3% | 786-0 renal 88.9% | COLO 205 colon 116% | DU-145 prostate 103% | K-562 leukemia 93.9% | MALME-3M melanoma 102% | MDA-MB-231 breast 108% | RXF 393 renal 111% | SF-268 CNS 99% | SF-295 CNS 99.9% | SF-539 CNS 97.8% | UACC-257 melanoma 109% | M14 melanoma 104%

CCOC(=O)c1ccccc1C(=O)OCC
inactive: NCI-H23 lung 109% | NCI-H226 lung 94.6% | NCI-H322M lung 97.8% | HOP-62 NSCLC 92.6% | NCI-H460 lung 112% | HOP-92 NSCLC 89.4% | NCI-H522 lung 61.1% | A549/ATCC NSCLC 99.2% | 786-0 renal 96.4% | COLO 205 colon 120% | DU-145 prostate 118% | MALME-3M melanoma 102% | MDA-MB-231 breast 93.3% | RXF 393 renal 121% | SF-268 CNS 110% | SF-295 CNS 83.5% | SF-539 CNS 107% | UACC-257 melanoma 91.3% | M14 melanoma 103%

Cc1ccc(NC2=N[C@]34CC(=O)CC[C@]3(C)[C@H]3CC[C@]5(C)C(=O)CC[C@H]5[C@@H]3C[C@@H]4S2)c(C)c1
inactive: NCI-H23 lung 54.2% | NCI-H226 lung 72.8% | NCI-H322M lung 79.5% | HOP-62 NSCLC 45.7% | NCI-H460 lung 45.8% | HOP-92 NSCLC 65.9% | NCI-H522 lung 24.6% | A549/ATCC NSCLC 61.1% | DU-145 prostate 25.9% | MALME-3M melanoma 27.3% | MDA-MB-231 breast 26.6% | RXF 393 renal 28.8% | SF-268 CNS 46.9% | SF-295 CNS 63.8% | UACC-257 melanoma 65.6% | M14 melanoma 37.9%
active: 786-0 renal 5.54% | K-562 leukemia 5.33% | SF-539 CNS 8.46%

NC(N)=NC(N)=Nc1ccc(Cl)cc1
inactive: NCI-H23 lung 103% | NCI-H226 lung 98.5% | NCI-H322M lung 109% | HOP-62 NSCLC 112% | NCI-H460 lung 106% | HOP-92 NSCLC 89.7% | NCI-H522 lung 93.6% | A549/ATCC NSCLC 111% | 786-0 renal 115% | DU-145 prostate 116% | K-562 leukemia 99% | MALME-3M melanoma 116% | MDA-MB-231 breast 113% | RXF 393 renal 108% | SF-268 CNS 95.4% | SF-295 CNS 98.1% | SF-539 CNS 103% | UACC-257 melanoma 111% | M14 melanoma 114%

CCC(=O)C(CC(C)[N+](C)(C)C)(c1ccccc1)c1ccccc1 (centres undefined)
inactive: NCI-H23 lung 91.7% | NCI-H226 lung 87.8% | NCI-H322M lung 103% | HOP-62 NSCLC 91.6% | NCI-H460 lung 106% | HOP-92 NSCLC 103% | NCI-H522 lung 86.1% | A549/ATCC NSCLC 95.8% | 786-0 renal 92.9% | COLO 205 colon 85.8% | DU-145 prostate 112% | K-562 leukemia 103% | MALME-3M melanoma 106% | RXF 393 renal 104% | SF-268 CNS 103% | SF-295 CNS 95.3% | SF-539 CNS 96.6% | UACC-257 melanoma 94.7% | M14 melanoma 96.2%

Cc1cc(N)ccc1N
inactive: NCI-H23 lung 105% | NCI-H226 lung 92% | NCI-H322M lung 95% | HOP-62 NSCLC 93.9% | NCI-H460 lung 106% | HOP-92 NSCLC 95.1% | NCI-H522 lung 106% | A549/ATCC NSCLC 98.2% | DU-145 prostate 115% | K-562 leukemia 105% | MALME-3M melanoma 105% | RXF 393 renal 103% | SF-268 CNS 103% | SF-295 CNS 108% | SF-539 CNS 95.8% | UACC-257 melanoma 97.2% | M14 melanoma 104%
